# Measured values: publication PMC7826789 (International Journal of Molecular Sciences, 2021)
# What was measured:
# Conditions in all cases: Compound Concentration (nM):1000
# FLT3(K663Q) = tested on: FLT3(K663Q)
# FLT3(N841I) = tested on: FLT3(N841I)
# FLT3(R834Q) = tested on: FLT3(R834Q)
# FLT3-autoinhibited = tested on: FLT3-autoinhibited
# FLT3 = tested on: FLT3
# FLT4 = tested on: FLT4
# FRK = tested on: FRK
# FYN = tested on: FYN
# GAK = tested on: GAK
# GCN2(Kin.Dom.2,S808G) = tested on: T1, GCN2(Kin.Dom.2,S808G)
# T1 construct: gene EIF2AK4
# 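Further: KINOMEscan scanMAX binding as percent activity remaining versus control; lower means stronger binding.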
Structure (SMILES),Percent Control (FLT3(K663Q)) [%],Percent Control (FLT3(N841I)) [%],Percent Control (FLT3(R834Q)) [%],Percent Control (FLT3-autoinhibited) [%],Percent Control (FLT3) [%],Percent Control (FLT4) [%],Percent Control (FRK) [%],Percent Control (FYN) [%],Percent Control (GAK) [%],"Percent Control (GCN2(Kin.Dom.2,S808G)) [%]"
COc1ccc2cc(-c3c(-c4ccncc4)nc(-c4ccc(S(C)(=O)=O)cc4C)n3C)ccc2c1 [SB-633825],93,96,95,100,92,54,76,78,59,100
COc1ccccc1-c1cc(/C=C2\C(=O)Nc3ncc(Br)cc32)cc(Br)c1O [GW442130X],100,85,87,100,100,96,100,93,83,79
CC(C)COC(=O)c1ccc2c(c1)/C(=C/Nc1ccc(S(N)(=O)=O)cc1)C(=O)N2 [GW416981X],42,11,18,45,42,100,100,98,40,96
COC(=O)Nc1nc2ccc(Oc3ccc(NC(=O)Nc4cc(C(F)(F)F)ccc4F)cc3)cc2s1.Cl [GW693917A],1,89,11,65,2.4,2.4,15,52,97,100
CCc1ccc(Oc2nccc(-c3c(-c4ccc(F)cc4)ncn3C3CCNCC3)n2)cc1 [SB-242719],96,69,90,100,71,95,99,96,84,100
COc1ccc2c(-c3ccnc(Nc4cccc(OC(F)(F)F)c4)n3)cnn2n1 [GW810372X],30,55,73,86,23,100,100,100,66,85
Cl.O=C(Nc1ccc(Oc2ccc3[nH]c(NC(=O)c4ccccc4)nc3c2)cc1)Nc1cc(C(F)(F)F)ccc1F [GW709042A],2.6,0,15,90,2.4,12,71,100,100,84
NS(=O)(=O)c1ccc(N/N=C2\C(=O)Nc3ccc(-c4cnco4)cc32)cc1 [GW276655],79,70,42,61,100,67,81,81,70,89
CN(C)c1cc2c(Nc3ccc4c(cnn4Cc4ccccc4)c3)ncnc2cn1 [GW282974X],79,100,95,93,73,100,100,90,76,100
C[C@@H](Oc1cc(-n2cnc3ccc(OC4CCN(C)CC4)cc32)sc1C(N)=O)c1ccccc1Cl [GSK579289A],17,8.1,18,87,18,81,93,86,69,39
O=C1Nc2ccc(C(=O)c3ccco3)cc2C1=Cc1cc(Cl)c(O)c(Cl)c1 [GW406108X],83,54,73,84,71,100,100,92,5.9,71
Nc1ncnc2occ(-c3ccc(NC(=O)Nc4cc(C(F)(F)F)ccc4F)cc3)c12 [GW770249X],0.5,0,0,33,0.1,0.7,12,95,100,99
COc1cccc(-c2c[nH]c3c(N/N=C/c4ccncc4)ncnc23)c1 [GW814408X],76,12,19,66,26,90,100,66,11,8.3
COc1cc(C=NNc2ncnc3c2cnn3-c2ccccc2)ccc1O [GW513184X],63,27,72,100,34,97,100,90,100,49
COc1ccc2[nH]c3c4[nH]c5ccc(OC)cc5c4c4c(c3c2c1)C(=O)NC4=O [GW296115X],9.7,0,6.3,53,28,71,88,84,0.3,74
COc1cc(N2CCN(C(C)C)CC2)ccc1Nc1nc(Nc2ccc(F)cc2C(=O)NC[C@@H](O)CO)c2cc[nH]c2n1 [GSK1392956A],100,74,100,95,78,85,100,100,6.9,48
NS(=O)(=O)c1ccc(N/N=C2\C(=O)Nc3ccc(C(=O)NCCc4c[nH]cn4)cc32)cc1 [GW300660X],100,100,45,100,90,100,100,100,100,100
Cl.O=C(O[C@H]1CN[C@H](C#Cc2cc3ncnc(Nc4ccc5c(cnn5Cc5ccccc5)c4)c3s2)C1)N1CCOCC1 [GSK200398A],66,100,92,89,77,100,90,81,88,44
CCS(=O)(=O)c1ccc(OC)c(Nc2ncc(-c3cccc(OC)c3)o2)c1 [GW580509X],10,0,18,40,5.9,13,39,48,38,82
CN1CCN(C(=O)c2ccc(NC(=O)Nc3ccc(N(C)c4ccnc(Nc5ccc(CS(C)(=O)=O)cc5)n4)cc3)cc2)CC1.Cl [GW830263A],0,0,0,7.3,1.5,2,80,98,18,100
C/C(Nc1ccc(S(N)(=O)=O)cc1)=C1/C(=O)Nc2ccccc21 [GW335962X],60,83,40,7.7,56,100,96,90,61,100
CCn1c(-c2nonc2N)nc2c(C#CC(C)(C)O)nc(OCCNC)cc21.Cl [GSK949675],100,100,78,100,100,75,100,100,100,89
CN(C)CCNC(=O)Nc1ccc(N(C)c2ccnc(Nc3ccc(CS(C)(=O)=O)cc3)n2)cc1.Cl [GW830900A],89,5.6,16,27,2.9,54,99,93,13,100
NS(=O)(=O)c1ccc(N/N=C2\C(=O)Nc3ccc(C(=O)NCc4ccncc4)cc32)cc1 [GW300657X],92,50,68,74,82,77,100,96,66,100
CCS(=O)(=O)c1ccc(OC)c(Nc2ncc(-c3cccc(F)c3)o2)c1 [GW621970X],7.9,56,29,7.9,5,5,16,26,63,71
NS(=O)(=O)c1ccc(N/N=C2\C(=O)Nc3ccc(Cl)cc32)cc1 [GW280670X],18,100,68,15,21,100,100,100,100,100
COc1cc(C)c(N(C)C(=O)CN(C)C)cc1Nc1nc(Nc2cccc(F)c2C(N)=O)c2cc[nH]c2n1 [GSK2219385],100,93,100,100,91,100,100,100,56,100
COc1cc2ncn(-c3cc(O[C@H](C)c4ccccc4Cl)c(C(N)=O)s3)c2cc1OC [GSK237701A],6.5,3.3,14,95,21,9.4,100,100,17,31
